Among all 140,000 compounds or so, about 840 (0.6%) were called active. The full list was thinned out, with actives kept by preference. Unmarked numbers belong to inactive results.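 How the source made its calls: active means viability gain under doxorubicin at or above a set limit, the compound median plus 3 SD (cut at about 4.7% in these data); inactive means the rest.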
experiment: H69AR viability gain despite doxorubicin, primary screen, MRP-1 activator project, H69AR cells, CellTiter-Glo (AID 799); details: viability rescue, at 10 µM, hits give high values;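 further: MRP-1 overexpressing cells given doxorubicin 25 µM after compound pretreatment; 18-22 h compound pretreatment then 72 h with doxorubicin before readout; 0% = doxorubicin-only wells and 100% = vehicle-treated cells without doxorubicin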

Structure (SMILES) | viability increase
C/C(=N\NC(=S)NCc1ccccc1)c1ccc(Cl)cc1 | -2.64%
O=C(NCc1cccs1)C(=O)NCC1OCCCN1S(=O)(=O)c1ccc(F)cc1 (stereo unspecified) | -1.49%
C=CCNC(=O)c1ccccc1NC(=O)c1ccc(Cl)c(S(=O)(=O)Nc2cccc(C)c2C)c1 | 5.97% (active)
CS(=O)(=O)N(CC(=O)N1CCN(Cc2ccc3c(c2)OCO3)CC1)c1ccc2c(c1)OCO2 | -1.42%
Cc1cccc(C(=O)Nc2ccc(CC(=O)O)cc2)c1 | -0.27%
Clc1cccc(CN2COc3c(cc(Cl)c4cccnc34)C2)c1 | -5.22%
CC(C)CNC(=O)C(=O)Nc1ccc(N(C)C)cc1 | 0%
COC(=O)c1ccccc1NC(=O)CSc1ccccn1 | -0.18%
COC(=O)CN1C(=S)N(c2ccccc2)C(=O)C1CC(=O)Nc1ccc(Cl)cc1 (stereo unspecified) | -1.37%
CCN(CC)CCNCc1ccc(OCc2ccc(Cl)nc2)c(OC)c1 | 1.21%
CN(Cc1cccs1)C(=O)Cc1c[nH]c2ccccc12 | -2.21%
NC1=NC(=O)C(Cc2cccc(Cl)c2Cl)S1 (stereo unspecified) | -0.15%
CCN(CC)c1ccc([N+](=O)[O-])cc1C(=O)O | 0.59%
Cc1cccc(OCc2ccc(C(=O)Nc3ccc(F)cc3)cc2)c1 | 4.9% (active)
COc1ccc(C(=O)Nc2ccccc2C(=O)N/N=C/c2ccccc2OC)cc1 | -3.65%
O=C(Nc1ccn(Cc2ccccc2F)n1)c1ccc(COc2ccc(Cl)cc2Cl)o1 | 10.6% (active)
CC1CCN(C(=O)c2ccc(CSc3ccc(Cl)cc3)cc2)CC1 | -2.43%
O=c1cc(CN2CCN(c3cccc(Cl)c3)CC2)c2cc3c(cc2o1)CCCC3 | 6.01% (active)
O=C(Cn1nnc(-c2ccccc2)n1)N/N=C/c1ccc(-c2ccc(Cl)cc2)o1 | -1.7%
Cc1ccccc1NC(=O)c1ccccc1NS(=O)(=O)c1cccc2cccnc12 | -3.17%
CC(NC(=O)COC(=O)C1CCN(S(=O)(=O)c2ccccc2C(F)(F)F)CC1)c1ccccc1 (stereo unspecified) | -1.86%
Cn1c(=O)c(Sc2ccc(Cl)cc2)c(O)c2ccccc21 | -2.5%
N/C(=N\OC(=O)N1c2ccccc2Sc2ccccc21)c1ccc(Br)cc1 | -2.4%
O=C(CSCc1ccc(Cl)cc1)N1CCN(Cc2ccc3c(c2)OCO3)CC1 | 5.45% (active)
Cc1ccc(C(C[N+](=O)[O-])c2c(C)cc3ccccn23)cc1 (stereo unspecified) | -4.62%
CSCCC(NC(=O)c1cc([N+](=O)[O-])cc([N+](=O)[O-])c1)c1nc2ccccc2[nH]1 (stereo unspecified) | -3.92%
